From PubChem BioAssay
“And” between values parts separate entries of the source, which are not always exact repeats. Identical values can stand only once. A number with no mark means an inactive call. No rule for the calls is given here.

target: Lethal factor (Bacillus anthracis) (UniProt P15917); experiment: Bacillus anthracis lethal factor inhibition, microsphere flow cytometry protease assay, validation at 10 µM (AID 588461); details: multiplex microsphere protease cleavage assay, stronger effect = higher value

Row | Structure (SMILES) | inhibition
1 | COC(=O)c1cc(-c2c(C)oc3cc(OC)ccc3c2=O)c(C)o1 | -6.6%
2 | CNc1c2c(nn1C)CCCC2 | -3.5%
3 | CCNC(=S)Nc1ccc(OC(F)(F)F)cc1 | 3%
4 | COc1ccc2[nH]c(=O)c(CNC3CCCCC3)cc2c1 | -0.1%
5 | COc1cccc(OCc2cc(C3Nc4ccccc4C(=O)N3Cc3ccco3)ccc2OC)c1 (centres undefined) | -2.1%
6 | C[C@]12CC[C@@H]3c4ccc(O)cc4C(=O)C[C@H]3[C@@H]1CC[C@@H]2O | -6.8%
7 | CC(C)=CCCC1=CCC2C(=O)NNC(=O)C2C1 (centres undefined) | 3%
8 | N#Cc1c2c(c(-c3ccccc3)[nH]c1=O)CCCC2 | 2.3%
9 | COc1ccc(-c2c[n+](CC(=O)OC3CC(C)CCC3C(C)C)c3n2CCC3)cc1 (centres undefined) | -5.8%
10 | CCC(=O)Oc1ccc(/C(CC)=C(\CC)c2ccc(OC(=O)CC)cc2)cc1 | -0.2%
11 | Nc1cnn(C2OC(CO)C(O)C2O)c(=O)n1 (centres undefined) | -3.7%
12 | O=C(NCCCCCc1nc2ccccc2[nH]1)c1ccccc1Cl | 3.6%
13 | Cc1ccc2c(c1)C(O)(C1COC(C)(C)CC1=O)C(=O)N2C (centres undefined) | -0.8%
14 | Cc1ccc2c(c1)C(O)(c1c(C)[nH]c3ccccc13)C(=O)N2 (centres undefined) | -10%
15 | O=c1[nH]cnc2[nH]ncc12 | -1.1%
16 | N/C(=N/OS(=O)(=O)c1ccc([N+](=O)[O-])cc1)c1ccncc1 | 1%
17 | CCNC1=C(Cl)C(=O)c2ccccc2C1=O | -6%
18 | O=C(O)c1cc(-c2ccccc2)nc2ccccc12 | -9.8%
19 | Cc1nc(N)nc2c1CCCC2 | 4.9%
20 | Nc1ccc(C(=O)O)c(O)c1 | -12% and -5.3%
21 | O=C(NCCN1CCOCC1)c1ccc(Cl)cc1 | -2%
22 | C[C@H](NC(=O)OC(C)(C)C)C(=O)NCC1CCC(C(=O)O)CC1 (some centres undefined) | -1.1%
23 | CC1CNCCN1S(=O)(=O)c1cccc2cnccc12 (centres undefined) | 1.6%
24 | COc1ccc(-c2cc3cc(OC)c(OC)cc3c(C)n2)cc1 | 4.5%
